Assay results as given in PubChem BioAssay.
Inconclusive results are not listed. Activity calls are given as the source filed them. Cut-off read from the data, not from the text of the source, unless noted: active = inhibition above about 30%; inactive = the rest.

Key:
[1] = Her2 expression decrease, cell viability multiplex – SKBR3 breast tumor cells, AlphaScreen, ATP viability, primary screen (AID 461;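 active = Her2 level under about 52% in both replicate screens, with viability over 70% of control, limit read from the data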;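 for Her2 level: lower value means less Her2 protein in the cells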;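 for viability: percent of carrier control wells set as 100% viability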); details: SKBR3 Her2 protein level, 18-24 h, measured here: SKBR3 viability, ATP luminescence, at 10 µM
[2] = target: Receptor tyrosine-protein kinase erbB-2 (Homo sapiens) (UniProt P04626); assay: as above; details: 18-24 h, at 10 µM, stronger effect = lower value
Receptor tyrosine-protein kinase erbB-2 (Homo sapiens), sequence (P04626 whole entry, looked up): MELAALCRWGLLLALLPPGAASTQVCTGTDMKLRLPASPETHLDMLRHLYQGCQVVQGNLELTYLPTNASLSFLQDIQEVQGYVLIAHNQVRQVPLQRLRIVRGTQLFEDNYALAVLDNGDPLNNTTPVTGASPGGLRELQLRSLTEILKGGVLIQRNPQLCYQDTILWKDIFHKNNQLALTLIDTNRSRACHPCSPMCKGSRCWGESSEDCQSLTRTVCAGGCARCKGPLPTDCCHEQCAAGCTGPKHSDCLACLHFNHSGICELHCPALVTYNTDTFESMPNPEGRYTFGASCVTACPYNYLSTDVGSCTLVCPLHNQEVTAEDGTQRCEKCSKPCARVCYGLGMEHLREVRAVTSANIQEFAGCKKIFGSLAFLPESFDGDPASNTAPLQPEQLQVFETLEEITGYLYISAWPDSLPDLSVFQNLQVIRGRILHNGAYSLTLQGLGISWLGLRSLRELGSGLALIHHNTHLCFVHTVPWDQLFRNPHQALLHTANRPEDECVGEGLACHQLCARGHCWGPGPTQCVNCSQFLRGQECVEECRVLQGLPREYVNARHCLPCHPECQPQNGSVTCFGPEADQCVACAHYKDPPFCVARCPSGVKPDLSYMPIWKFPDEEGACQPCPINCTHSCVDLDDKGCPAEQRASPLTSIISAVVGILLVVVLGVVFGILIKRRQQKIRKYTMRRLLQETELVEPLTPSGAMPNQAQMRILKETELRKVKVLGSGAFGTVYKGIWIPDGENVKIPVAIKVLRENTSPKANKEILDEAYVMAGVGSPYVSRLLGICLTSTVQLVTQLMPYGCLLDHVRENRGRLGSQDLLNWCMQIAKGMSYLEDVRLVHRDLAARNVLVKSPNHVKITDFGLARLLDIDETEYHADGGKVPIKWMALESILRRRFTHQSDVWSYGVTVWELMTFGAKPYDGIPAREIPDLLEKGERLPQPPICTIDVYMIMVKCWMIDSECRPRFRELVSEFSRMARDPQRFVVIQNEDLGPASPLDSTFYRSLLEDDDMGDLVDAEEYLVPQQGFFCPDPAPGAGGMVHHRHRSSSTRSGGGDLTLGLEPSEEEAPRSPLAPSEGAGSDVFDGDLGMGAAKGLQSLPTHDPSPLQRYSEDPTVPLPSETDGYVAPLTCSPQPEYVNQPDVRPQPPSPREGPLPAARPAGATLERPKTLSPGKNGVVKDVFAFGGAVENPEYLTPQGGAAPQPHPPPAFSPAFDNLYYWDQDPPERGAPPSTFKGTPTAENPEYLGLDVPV

[3] = reduced viability of SK-BR-3 breast cancer cells – cell-based, 24 h, human, pilot screen (AID 572;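 active = viability at or below 10% of carrier control in both of two separate runs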;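 note: compound exposure lasted between 18 and 24 h rather than exactly 24 h; 100% = carrier-treated control wells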); details: SK-BR-3 viability, CellTiter-Glo luminescence, at 10 µM, stronger effect = lower value
[4] = HUVEC growth inhibition – cell-based, human, primary screen (AID 575;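 active = viability at or below 30% in both replicate assays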;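 note: 100% = median of untreated cell wells with 0.1% DMSO on each plate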); details: HUVEC proliferation, CellTiter-Glo luminescence, 72 h; at 10 µM; stronger effect = lower value
[5] = H69AR cell proliferation blockers – human, duplicate replicates, primary screen (AID 580;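 active = viability at or under a set limit in both replicates, limit being median viability minus 3 SD, cut at about 48% in these data, passing the limit was not always enough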;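 note: 100% = mean luminescence of untreated wells and 0% = no signal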); details: H69AR lung tumor cells viability, ATP luminescence, 72 h; at 10 µM; stronger effect = lower value
[6] = MRP1 drug-resistance reversers in H69AR cells – cell-based, doxorubicin co-treatment, pilot screen (AID 601;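 active = viability loss from added drug above about 55%, and viability with drug at most 40%, in both replicates, limit read from the data, passing the limit was not always enough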); details: CellTiter-Glo, 72 h, at 10 µM; for differential viability (reversal): stronger effect = higher value
[7] = yeast transport mutant growth inhibition pilot in 384-well plates, post-Golgi transport modulator project (AID 636; in the data active = inhibition above about 31%); details: absorbance 615 nm, about 18 h, stronger effect = higher value
[8] = growth suppression of yeast trafficking mutant, preliminary HTS, modulators of trafficking downstream of Golgi apparatus project, 1536-format plate, OD 615 nm (AID 637); details: yeast transport mutant growth, absorbance 615 nm, 18 h; stronger effect = higher value
[9] = S. cerevisiae growth inhibition in permissive medium (OD615), pilot counter-assay for S. cerevisiae lifespan shortening project, permissive growth control (AID 705;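 active = growth inhibition above 25% in both replicates, a cutoff set 3 SD above the mean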); details: OD615, 24 h, at 10 µM, stronger effect = higher value
[10] = S. cerevisiae growth inhibition in restrictive medium, OD615, pilot screen, restrictive growth control, yeast lifespan reduction project (AID 706;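 active = growth inhibition above a set limit, 3 SD over mean compound inhibition, in both replicates, cut at about 43% in these data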;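 note: modified DeaD lifespan yeast strain shifted to restrictive glucose medium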); details: OD615, 48 h, at 10 µM, stronger effect = higher value
[11] = doxorubicin toxicity protection in MRP-1 cells – H69AR cells, CellTiter-Glo, duplicate, MRP-1 activator project, pilot screen (AID 807;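 active = viability increase at or above a cutoff of the median across tested compounds plus 3 SD, cut at about 8.5% in these data, passing the limit was not always enough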;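 note: compound pretreatment 18-22 h then 72 h combined with doxorubicin; 0% = doxorubicin alone and 100% = vehicle without doxorubicin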); details: H69AR viability with doxorubicin, CellTiter-Glo luminescence; at 10 µM; stronger effect = higher value
[12] = viability of HCT116 without oncogenic beta-catenin – human colon tumor cells, pilot screen (AID 823;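 active = cell viability at or below a set limit in both duplicate runs, the limit being the all-compound median minus 4 SD, cut at about 23% in these data, passing the limit was not always enough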;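 note: 0% = wells killed by 20 µM Hyamine and 100% = untreated DMSO cell wells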); details: HCT116 beta-catenin knockout viability, CellTiter-Glo, 60 h; at 10 µM; stronger effect = lower value
[13] = viability of PTEN-null HCT116 cells – cell-based, HCT116 clonal line, CellTiter-Glo, pilot screen (AID 824;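 active = viability at or below 27.92% in each of two runs, the all-compound median minus 4 SD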;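 note: 0% = 20 µM Hyamine control and 100% = vehicle cell control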); details: HCT116 PTEN-deleted viability, 60 h, at 10 µM, stronger effect = lower value
[14] = RAM pathway blockade in budding yeast – dse1pr::URA3 reporter, 5-FOA selection, pilot screen (AID 869;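 active = inhibition over a set limit, the all-compound mean plus 3 SD, in both replicate runs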;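 note: 0% = DMSO wells with no growth and 100% = 10 µM 1-NA-PP1 with full growth; RAM network block rescues cells from 5-FOA so hits raise OD615 growth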); details: S. cerevisiae dse1pr::URA3 5-FOA growth, OD615, 2 d; at 10 µM; stronger effect = higher value; strain carries analog-sensitive mutant Cbk1 kinase
[15] = RAM signaling pathway blockade in yeast – S. cerevisiae, Pdr1DBD-CYC8 efflux-inhibited sensitized strain, primary screen (AID 1298;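 active = RAM network inhibition above 8.4% in each of two replicates, 3 SD over the compound average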;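 note: 0% = DMSO untreated cells without growth and 100% = 10 µM 1-NA-PP1 full growth; higher means more yeast growth rescued from 5-FOA killing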); details: S. cerevisiae cbk1-as DSE1-URA3 strain, 5-FOA growth OD615, 2 d; at 50 µM; stronger effect = higher value
[16] = H69AR cells + 2 uM doxorubicin, measured here: viability with 2 uM doxorubicin, stronger effect = lower value
[17] = H69AR cells, compound alone cytotoxicity

Cc1ccc(-n2c3c(cc(C(=O)NC4CCSC4=O)c2=O)C(=O)CC(C)(C)C3)cc1 (stereo not given)
85.3%: viability [6, 17]
70.7%: viability [6, 16]
inactive: Her2 level [2] 99.5% | viability [3] 101% | viability [4] 85.4% | viability [5] 85.3% | differential viability (reversal) ([6]; H69AR cells + 2 uM doxorubicin) 14.6% | inhibition [7] -1.69% | inhibition [8] -0.67% | growth inhibition [9] -1.71% | growth inhibition [10] -9.19% | viability increase [11] -2.78% | viability [12] 99.1% | viability [13] 101% | inhibition [14] 2.32% | RAM network inhibition [15] 4.09%
101%: viability [1]

COc1ccc2c(c1OC)C(=O)OC2CC(=O)c1ccc(O)cc1 (stereo not given)
87.3%: viability [6, 17]
100%: viability [1]
inactive: Her2 level [2] 111% | viability [3] 100% | viability [4] 106% | viability [5] 87.3% | differential viability (reversal) ([6]; H69AR cells + 2 uM doxorubicin) -3.06% | inhibition [7] 1.3% | inhibition [8] -4.17% | growth inhibition [9] -11.6% | growth inhibition [10] -10.6% | viability increase [11] -0.29% | viability [12] 102% | viability [13] 107% | inhibition [14] 0.365% | RAM network inhibition [15] 4.28%
90.4%: viability [6, 16]

Cc1cccc(C2CC(c3ccccc3)Nc3nc(N)nn32)c1 (stereo not given)
92%: viability [1]
inactive: Her2 level [2] 94.5% | viability [3] 92% | viability [4] 92.7% | viability [5] 108% | differential viability (reversal) ([6]; H69AR cells + 2 uM doxorubicin) 8.54% | inhibition [7] -4.13% | inhibition [8] 1.15% | growth inhibition [9] 1.73% | growth inhibition [10] 3.52% | viability increase [11] -0.5% | viability [12] 99.8% | viability [13] 88.2% | inhibition [14] -0.64% | RAM network inhibition [15] 0.21%
99.5%: viability [6, 16]
108%: viability [6, 17]

COC(=O)c1ccc(NC(=O)CN2CCCC2)cc1
99.2%: viability [6, 16]
107%: viability [1]
99.9%: viability [6, 17]
inactive: Her2 level [2] 97.5% | viability [3] 107% | viability [4] 104% | viability [5] 99.9% | differential viability (reversal) ([6]; H69AR cells + 2 uM doxorubicin) 0.64% | inhibition [7] -2% | inhibition [8] -1.13% | growth inhibition [9] -4.15% | growth inhibition [10] -3.12% | viability increase [11] -0.69% | viability [12] 98% | viability [13] 102% | inhibition [14] 0.115% | RAM network inhibition [15] 0.47%

CCOc1ccc2[nH]c(C)cc(=O)c2c1
108%: viability [6, 17]
89.6%: viability [6, 16]
100%: viability [1]
inactive: Her2 level [2] 100% | viability [3] 100% | viability [4] 94.8% | viability [5] 108% | differential viability (reversal) ([6]; H69AR cells + 2 uM doxorubicin) 18.7% | inhibition [7] 0% | inhibition [8] -9.02% | growth inhibition [9] -12.8% | growth inhibition [10] 3.82% | viability increase [11] -2.11% | viability [12] 96.7% | viability [13] 88.4% | inhibition [14] 2.86% | RAM network inhibition [15] 3.45%

COc1c(S(=O)(=O)n2nc(C)cc2C)ccc(Cl)c1Cl
inactive: Her2 level [2] 101% | viability [3] 98% | viability [4] 101% | viability [5] 98% | differential viability (reversal) ([6]; H69AR cells + 2 uM doxorubicin) -1.02% | inhibition [7] -2.76% | inhibition [8] 2.33% | growth inhibition [9] -5.31% | growth inhibition [10] 8.94% | viability increase [11] 1.75% | viability [12] 95.8% | viability [13] 86.2% | inhibition [14] 1.5% | RAM network inhibition [15] 2.6%
99%: viability [6, 16]
98%: viability [1] | viability [6, 17]

Cc1c(NC(=O)c2ccc(CN3CCc4ccccc4C3)cc2)c(=O)n(-c2ccccc2)n1C
95%: viability [1]
94.3%: viability [6, 16]
98.8%: viability [6, 17]
inactive: Her2 level [2] 109% | viability [3] 95% | viability [4] 94.3% | viability [5] 98.8% | differential viability (reversal) ([6]; H69AR cells + 2 uM doxorubicin) 4.51% | inhibition [7] -5.64% | inhibition [8] -4.83% | growth inhibition [9] -4.14% | growth inhibition [10] -6.79% | viability increase [11] 0.51% | viability [12] 79.6% | viability [13] 84.4% | inhibition [14] 0.845% | RAM network inhibition [15] 5.97%

CCCCC(=O)NCCc1cc2c(C)ccc(C)c2[nH]c1=O
101%: viability [1]
85.1%: viability [6, 17]
83.4%: viability [6, 16]
inactive: Her2 level [2] 95% | viability [3] 101% | viability [4] 119% | viability [5] 85.1% | differential viability (reversal) ([6]; H69AR cells + 2 uM doxorubicin) 1.76% | inhibition [7] -5.07% | inhibition [8] 1.67% | growth inhibition [9] -2.27% | growth inhibition [10] -13.3% | viability increase [11] 0.28% | viability [12] 109% | viability [13] 106% | inhibition [14] 1.61% | RAM network inhibition [15] 0.32%

CC(=O)c1ccc(OCC(O)CN2CCN(Cc3ccc4c(c3)OCO4)CC2)cc1 (stereo not given)
102%: viability [1]
inactive: Her2 level [2] 102% | viability [3] 102% | viability [4] 101% | viability [5] 88.7% | differential viability (reversal) ([6]; H69AR cells + 2 uM doxorubicin) -2.19% | inhibition [7] -6.13% | inhibition [8] 2.5% | growth inhibition [9] -5.95% | growth inhibition [10] -5.68% | viability increase [11] -0.65% | viability [12] 102% | viability [13] 92.4% | inhibition [14] 1.67% | RAM network inhibition [15] 1.31%
90.8%: viability [6, 16]
88.7%: viability [6, 17]

Cc1cccc(N2CCN(C(=O)Cn3nc(Cc4ccncc4)c4ccccc4c3=O)CC2)c1C
75.9%: viability [6, 17]
83.5%: viability [6, 16]
83%: viability [1]
inactive: Her2 level [2] 82% | viability [3] 83% | viability [4] 83.9% | viability [5] 75.9% | differential viability (reversal) ([6]; H69AR cells + 2 uM doxorubicin) -7.61% | inhibition [7] -5.6% | inhibition [8] 1.5% | growth inhibition [9] 1.35% | growth inhibition [10] 6.96% | viability increase [11] 1.06% | viability [12] 70.7% | viability [13] 76% | inhibition [14] 0.445% | RAM network inhibition [15] 3.21%
